# Experimental data as given in the supplement of paper PMC11417369.
# ± gives the standard deviation of the averaged measurements. Whole data set: some 25,000 sequences, median “ln(normalized median fluorescence intensity)” near 10, cut for the highest 2% near 12. Shown is part of a subset that was picked to be rich in the highest values.
# Test system: PfAP2-G AP2 domain (GST-tagged)
# Experiment: gcPBM binding intensity (ln(normalized median fluorescence intensity)); higher = stronger DNA binding
# Summary of the method: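 Each value is the highest Masliner-normalised natural-log median intensity across replicate spots of either orientation of a probe. The probes were primer-extended double-stranded 36-bp intergenic genomic sequences on an Agilent 4 × 180k array, alongside negative controls, exposed for 1 h to GST-tagged P. falciparum DNA-binding domains expressed in E. coli. Bound protein was picked up with Alexa488 anti-GST antibody and scanned at 488 nm.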
row,Sequence,gcPBM binding intensity (ln)
1,TATAAAAAAAAATGTGGTACATATTTCCATTTTCCA [XGTACX_site4571],11.3 ± 0.76
2,ATATATATATATATATGTACTTATATATAATATAGA [XGTACX_site3488],11.2 ± 0.79
3,AATTATTTTATGAAAAGTACACATTGTTTTAATTCT [XGTACX_site4506],11.4 ± 0.98
4,TATATATGTATGTATTGTACAATTAAAAATATGTAT [XGTACX_site3990],10.8 ± 0.43
5,TAATTTTCATAATTTTGTACTTAACGTTTTACCTTG [XGTACX_site8048],10.9 ± 0.5
6,ACTTATAAAATAACATGTACAAATATTTATTATATA [XGTACX_site133],11 ± 0.54
7,ATCTTTCGAACATGTACACACAGAAAAAAAAAAAAA [CACACA_site5393],11.3 ± 1
8,GAAACGTTTTTGAGTAGTACACACACAATAAGGATG [XGTACX_site6809],11.7 ± 1.1
9,AGAAATTAATCGAAGTGTACATATAAACATACATAT [XGTACX_site5518],11.3 ± 0.69
10,TATATATATTTATGTACACACATATATACCTTTCAT [CACACA_site5479],11.4 ± 0.86
11,AAACCGAATTTACATGAATGTAAATTATGTTGTTTT [CACACA_negctrl_site1834],9.53 ± 0.13
12,CCCACGTATATTTTGTGTACATAAATAAATAAATAA [XGTACX_site4046],11.6 ± 0.86
13,CAACATTTGATAAACACACAGAAGTATAAATATATA [CACACA_site2365],10.24 ± 0.035
14,AATATGTAATAGTGTACACATATATCTGTATTTATG [CACACA_site4252],11.6 ± 0.91
15,ATACACACTTAAAAAAGTACTTAACTACATGAATTG [XGTACX_site1203],11.1 ± 0.59
16,TATATTTCAGGGGGGAGTACAAATTTTTTTATATAA [XGTACX_site1600],11.8 ± 0.87
17,TTTTTTTTTTTTTAAACATGCATAATAAATATAATA [TGCATGCA_site265],9.81 ± 0.35
18,TTTGAAATAAAAAGGTGTACACTCGATTAATAAATA [XGTACX_site6943],11.8 ± 0.98
19,AAAAGACATTTTTTTTTATAAATACACACGTACGTG [TGCATGCA_negctrl_site281],11.1 ± 0.72

row,Sequence,gcPBM binding intensity (ln)
1,AAACGTGCGTATATGTGTACGCATATATATATATAT [XGTACX_site5252],11.6 ± 1
2,ATTAAAAACGGGTGTACACATATATAAATATATATA [CACACA_site4539],11.7 ± 0.89
3,TATATATACATATACACACACACACCCATATATATA [CACACA_site2246],10.1 ± 0.2
4,CATATTCCCCCCCACACACACACACCCATACATACC [CACACA_site2303],11.7 ± 0.71
5,TTTAAAAATTAATTCTGTACACATTTTTATTTTATT [XGTACX_site8],11.5 ± 0.8
6,AATTAAAAAAAATACACACACACATACACATATATA [CACACA_site3298],10.2 ± 0.22
7,AATATTTATATTTAGTGTACAGAAATAAAAAAAAAA [XGTACX_site6066],11.3 ± 0.93
8,GTAAATAATAAACACCGTACATGGTATAATTCAATG [XGTACX_site3655],10.7 ± 0.33
9,ATATATGTATATTTTTGTACGCATAAATATATTTTT [XGTACX_site827],11.3 ± 0.83
10,ATATAAACATGTTTGTGTACGTAATATGAAAAATAA [XGTACX_site8157],11.7 ± 1
11,TATAAAATATATATCTGTACGTATTTTATTTTTTAT [XGTACX_site6257],11.4 ± 0.88
12,TTGGTGGATAAATTTACACACAATAATTTTCGTTCA [CACACA_site467],10 ± 0.14
13,CAATTTATAAAGAAAACACACATATACATAAATACA [CACACA_site4829],10.2 ± 0.16
14,TATATTTTATAAAAAAGTACACATGAAAATGTATTT [XGTACX_site5889],11.5 ± 1.1
15,AAAAAAAAAAAAAGATGTACATATATTTTTATTATA [XGTACX_site654],11.4 ± 0.96
16,TTATTAAATTTTTTTTGTACTTATATATATATATAT [XGTACX_site2443],11.2 ± 0.79
17,AAAAAAAAATTAAACATACACACGTTACTATTTTTA [CACACA_site1687],9.64 ± 0.26
18,TTATATTTTTTTGAGTGTACTTTTTGTGTAAAATTC [XGTACX_site2155],11.5 ± 0.84
19,AAAAAAAAAAAAAAAAGTACACAGTAGAATTAAATG [XGTACX_site1843],11.7 ± 0.92

row,Sequence,gcPBM binding intensity (ln)
1,TAAAAAATAAATATATGTACGCAATAAATGTGTTAA [XGTACX_site4043],11.6 ± 1.1
2,AACATACAGAAACACACACACACACCCACACCCACA [CACACA_site493],10.4 ± 0.31
3,TGTGTAGCTAGGGGGTTGCTAATTTTTGTTTTGACC [CACACA_negctrl_site634],10.9 ± 0.57
4,TACGTTTTAAAACACACACACAAAAAAAAAAAAAAA [CACACA_site3876],9.97 ± 0.64
5,TGAAATAAAATTTGTACACACATATATATATATATA [CACACA_site586],11.1 ± 0.81
6,TATATTTATTATAACACACACATATATATATTATAT [CACACA_site1061],9.905 ± 0.064
7,TATATTTTAAAATTATGTACATATATAGATAAATGT [XGTACX_site1349],11.3 ± 0.52
8,CACAGACACCCATACACACACATACCCATATATATA [CACACA_site5023],10.4 ± 0.26
9,TTCCATGTAGGACATGCATGCAGTTTTTAAAATATT [TGCATGCA_site481],11 ± 0.69
10,AATATATATATTTAAGTGCATAATATTGTAATATTA,9.91 ± 0.028
11,GTATATTTTTAAAGGTGTACTTTTTTTTTTTTTTTT [XGTACX_site721],11.8 ± 1.1
12,TATATTAAAATTTACTGTACTTTTTTTATTTTAAAA [XGTACX_site4077],11.6 ± 1.1
13,AAAAATAAAATAAAATAAAATAAAAATAAAGAAAAA [CACACA_negctrl_site808],9.39 ± 0.16
14,TCATCATGTATGTACACACATACATATATTATGTAC [CACACA_site1386],11.7 ± 0.8
15,TTTTACAAATGTTTTACACACACATAATTGTATCAA [CACACA_site4166],10.1 ± 0.13
16,TATATATATATATGTACACACATATATACCTTTCAT [CACACA_site2679],11.4 ± 0.81
17,GAGAAAAGGAAATTCACACATATAAAGAAAGATCTA [CACACA_site5420],9.865 ± 0.064
18,TTATATTTATTTATTTGTACATATTTTTTTTTATAT [XGTACX_site1669],11.2 ± 0.67
